# Neddylation inh: cullin neddylation inhibition | TR-FRET cullin neddylation, biochemical | calls only at 25 µM | P61081+Q13564 | hit rate 0.58% among 360,000 | AID 651699; in the data active means inhibition above about 36%
# MBD2 inh: blocks human MBD2 binding to methylated DNA | AID 686964 | hit rate 0.31% among 370,000 | inhibition, % at 4.4 µM | TR-FRET, MBD2 binding to methylated oligonucleotide; in the data active means inhibition above about 13%
# KLK7 zymogen act: activators of human kallikrein-7 zymogen. purified proKLK7, EDANS-DABCYL substrate fluorescence; 100% is mature enzyme control, 0% vehicle. activation, % at 7 µM. hit rate 0.9% among 370,000. AID 652039;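 active means activation above the mean of all tested compounds plus 3 SD, computed per campaign excluding outliers beyond control limits, cut at about 13% in these data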
# UHRF1 MBD2 ctr: human UHRF1 methylated DNA binding inhibitors; hit rate 0.75% among 370,000; inhibition, % at 4.4 µM; Q96T88; UHRF1 binding to methylated oligo, TR-FRET; in the data active means inhibition above about 21%;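 further: UHRF1 SRA domain binding a hemimethylated CpG hairpin DNA probe; 0% = median of test compound wells and 100% = reference inhibitor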
# Rin1-Abl PPI inh: human Rin1-Abl interaction inhibition | inhibition, % at 7.35 µM | hit rate 0.4% among 360,000 | P00519+Q13671 | TR-FRET Rin1/Abl binding, biochemical; in the data active means inhibition above about 5%, passing the limit was not always enough
# LEDGF integ inh: blocks HIV-1 LEDGF/p75-dependent DNA integration; TR-FRET IN-LEDGF/p75 DNA integration, Eu/Cy5; inhibition, % at 3.7 µM; hit rate 0.64% among 370,000; AID 743269;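 active means inhibition above the screen-wide mean plus 3 SD, cut at about 13% in these data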;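 further: signal is the Cy5 over europium emission ratio at 671 and 618 nm; 0% = plate median of compound wells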
# proKLK7 act conf: confirmation of human kallikrein-7 zymogen activators. hit rate 68% among 3,200. AID 686949. activation, % at 7 µM. purified proKLK7, EDANS-DABCYL substrate fluorescence; scaled: vehicle 0, mature enzyme 100. shares compounds with KLK7 zymogen act;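 active means activation, as change over the incubation, above the mean of all tested compounds plus 3 SD, cut at about 13% in these data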
# EDANS-DABCYL int: fluorescence interference counter-screen for KLK7 activators | hit rate 80% among 3,200 | EDANS-DABCYL substrate fluorescence interference, no enzyme, 4 h; solvent 0%, active enzyme control 100% | AID 686952 | activation, % at 7 µM | shares compounds with KLK7 zymogen act;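 active means activation above the all-compound mean plus 3 SD, ignoring values outside control-based bounds, cut at about 4.8% in these data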;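 further: value is the 4 h activation minus the activation read at time zero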
# EDANS interf: EDANS fluorescence interference in dose response, no enzyme. hit rate 20% among 250. shares compounds with KLK7 zymogen act. EC50, µM. EDANS-DABCYL peptide fluorescence interference;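 active means compounds that raise the fluorescence signal in this interference counterscreen, with EC50 at or below 10 µM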;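 further: intact quenched peptide substrate alone read at 355 nm excitation and 520 nm emission; signal is fluorescence gain from T0 to T4 after four hours at room temperature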
# * hit, by the source's call; i = inactive; / = no result shown. The list is not random: actives were taken first. Their share in the collection is about 3.1%.
SMILES,Neddylation inh,MBD2 inh,KLK7 zymogen act,UHRF1 MBD2 ctr,Rin1-Abl PPI inh,LEDGF integ inh,proKLK7 act conf,EDANS-DABCYL int,others
CC1(C(=O)NS(=O)(=O)c2cccc(OC(F)F)c2)CCN1C(=O)Cc1ccsc1 (configuration not stated),i,-1,1,-1,3,2,/,/,
CCOC(=O)N1CCC2(CC1)CC(=O)c1c(ccc3oc(C(=O)O)c(C)c13)O2,/,1,18*,5,-4,3,46*,34*,EDANS interf=>70
O=C(NC1CC1)c1ccc(-c2cnc3cccnn23)cc1,/,-2,77*,-4,-6,-1,83*,79*,
COc1ccc(OC)c(CN2CCN(Cc3cc(=O)oc4cc(O)ccc34)CC2)c1,/,-4,59*,1,-6,1,76*,75*,
CCOc1ccc(C2C=C(c3ccc(F)cc3)Nc3ncnn32)cc1 (configuration not stated),/,-1,-2,-1,3,3,/,/,
Cc1nonc1CC(=O)N1CCCC(C(=O)c2ccc(Cl)cc2)C1 (configuration not stated),i,-2,0,4,-4,1,/,/,
COc1ccc(NC(=O)NNC(=O)CCc2ccc(O)c(O)c2)cc1OC,i,3,24*,2,0,11,27*,24*,
O=C(OCC(=O)N1CCCC1)c1cc(Br)ccc1Cl,i,3,1,1,-2,0,/,/,
COc1cc2sc(-c3ccc(S(C)(=O)=O)cc3)c(C(=O)NCCCCO)c2cc1OC,/,0,31*,-4,-2,-2,22*,32*,
COC(=O)c1c(N2C(=O)CC(Sc3ccccc3C(=O)O)C2=O)sc2c1CCCC2 (configuration not stated),i,-6,0,4,0,-4,/,/,
CCOc1ccc(CNC(=O)CCS(=O)(=O)Cc2ccccc2C)cc1OC,i,7,0,3,-2,-4,/,/,
C[C@H]1CN([C@@H](C)CO)S(=O)(=O)c2ccc(Br)cc2O[C@@H]1CN(C)C(=O)Nc1ccc2c(c1)OCO2,i,-5,1,-2,2,3,/,/,
O=C(NCCNC(=O)c1ccccc1O)c1ccccc1O,i,-1,-6,-1,2,0,/,/,
Cc1cc(-n2c(SCCC#N)nnc2-c2cccnc2)ccc1Cl,i,-2,0,-2,4,-2,/,/,
CN1c2ccccc2-c2nc3ccccc3n2C1c1cccs1 (configuration not stated),/,0,40*,-3,-3,0,-12,-11,
CCNc1cc2oc(=O)c(CN3CCOCC3)c(C)c2cc1C,i,-4,43*,-5,-6,-1,69*,78*,
CCNC(=S)N1CCc2cc(OC)c(OC)cc2C1COc1ccccc1OC (configuration not stated),/,0,58*,0,-1,-2,30*,36*,
COc1cccc(-c2c(-c3cc(OC)cc(OC)c3)n(C)c3ccc(-c4cccc5[nH]ccc45)cc23)c1,i,3,-2,0,1,-3,/,/,
Cc1cc(N2CCN(C(=O)OC(C)(C)C)C[C@H]2C)ccc1N1C[C@@H](C)O[C@@H](C)C1,/,3,0,0,/,-4,/,/,
O=C1c2ccccc2NC2(CCCCC2)N1N=C1CCCCC1,/,-1,7,3,2,3,/,/,
Cc1cc(C)c(-c2cc(NC(=O)COC(=O)c3ccc(C#N)cc3)n(-c3ccccc3)n2)cc1C,i,-4,-1,15,2,-3,/,/,
CCc1c(C2(O)CCCCC2)[nH]c2cnccc12,/,5,70*,4,1,0,12,16*,
O=c1c(O[C@H]2O[C@@H](CO)[C@H](O)[C@@H](O)[C@@H]2O)c(-c2ccc(O)cc2)oc2cc(O)cc(O)c12,i,4,0,0,0,-3,/,/,
Cn1ccc2c(-c3ccc(C(=O)O)cc3)cc3c(c21)C1CCC3O1 (configuration not stated),/,-1,79*,-1,3,0,66*,70*,
CCn1c(=O)c2cc(C(=O)N3CCN(C)CC3)sc2c2ccccc21,/,0,28*,-2,-7,-1,9,8.0*,
SMILES,Neddylation inh,MBD2 inh,KLK7 zymogen act,UHRF1 MBD2 ctr,Rin1-Abl PPI inh,LEDGF integ inh,proKLK7 act conf,EDANS-DABCYL int,others
COC(=O)N1C[C@H](OC(=S)Nc2ccc(OC)cc2OC)[C@H]2C[C@@H]1c1ccccc1O2,/,3,1,3,/,0,/,/,
CN1Cc2c(N3CCOCC3)nc3sc(C#N)c(N)c3c2CC1(C)C,/,-7,17*,-5,-6,-1,68*,70*,
Cc1cc(=O)oc2c3c(cc(OCC(=O)NCC(=O)O)c12)OC(C)(C)CC3,/,-1,43*,1,0,2,66*,79*,
CCOC(=O)C1=C(C)NC(=S)N(C(C)=O)C1c1ccc(OC)c(OC)c1 (configuration not stated),i,1,0,2,-1,2,/,/,
COc1ccc(C2C3=C(CC(C)(C)CC3=O)OC(N)=C2[N+](=O)[O-])cc1 (configuration not stated),i,0,0,0,0,-3,/,/,
CCOC(=O)c1ccc(NC(=O)Nc2ccc(OC)c(OC)c2)cc1,i,1,0,0,-1,-3,/,/,
CCCOc1ccc(/C=C2\SC(N)=NC2=O)cc1OC,i,1,18*,0,-5,-3,0,-2,
O=C(NCCc1ccc(Cl)cc1Cl)c1cncc(Br)c1,i,10,0,4,4,4,/,/,
CCCN1CCN(CCCNC(=O)c2cc3c(s2)-c2c(C)cccc2OC3)CC1,i,-3,42*,0,-4,-2,63*,71*,
O=C(OCC#CCSc1nnc(-c2cccc3ccccc23)o1)C1CC1,/,1,/,0,/,0,/,/,
COc1ccccc1-c1coc2c(CN3CCN(CCO)CC3)c(O)ccc2c1=O,/,2,111*,1,-1,-2,74*,81*,
C#CCOCCOCCOCCNc1nc(N2CCN(C(=O)CCCCCCCCCCNC(=O)Cn3cc(C[C@@H](C)O)nn3)CC2)nc(N2CCN(C(=O)CCCCCCCCCCNC(=O)[C@@H]([C@H](C)O)n3cc(C)nn3)CC2)n1,i,/,/,/,5,/,/,/,
CCN1c2ccccc2-c2nc3ccccc3n2C1c1ccccn1 (configuration not stated),/,-2,21*,-1,2,1,28*,-7,EDANS interf=>70
CCOc1cc(CN2CCC(CO)(Cc3cccc(C(F)(F)F)c3)CC2)ccc1OC,i,9,0,17,3,0,/,/,
C#CCn1c(=NC(=O)c2ccc(S(=O)(=O)N3CCCc4ccccc43)cc2)sc2cc(S(N)(=O)=O)ccc21,i,4,51*,3,4,-1,8,24*,
O=c1[nH]c(O)c(C=Nc2ccc(Cl)cc2Cl)c(=O)[nH]1,i,1,0,-1,2,1,/,/,
CCN1CCSc2ccc(C(=O)NCc3ccccc3F)cc21,i,-4,31*,-1,-2,3,50*,-26,EDANS interf=>70
Cc1cccc(C)c1NC(=O)C1(NC(=O)C2CCC(=O)N2)CCCCC1 (configuration not stated),i,2,0,9,-3,-3,/,/,
